Sampled rows, rich in hits. Any-hit rate of the full collection: about 1.7%.
LYPLA2 inh: LYPLA2 inhibitors, primary screen, counter-screen for PME1 inhibitor project, biochemical, fluorescence polarization, FP-Rh probe ABPP | Acyl-protein thioesterase 2 (Homo sapiens), O95372 | recombinant LYPLA2 | inhibition, % at 5.9 µM | hit rate 0.38% among 320,000 | AID 2177, 2009;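 active = inhibition above the screen-wide mean plus 3 SD, limit set per campaign, cut at about 26% in these data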
Target sequence (O95372 whole entry, looked up): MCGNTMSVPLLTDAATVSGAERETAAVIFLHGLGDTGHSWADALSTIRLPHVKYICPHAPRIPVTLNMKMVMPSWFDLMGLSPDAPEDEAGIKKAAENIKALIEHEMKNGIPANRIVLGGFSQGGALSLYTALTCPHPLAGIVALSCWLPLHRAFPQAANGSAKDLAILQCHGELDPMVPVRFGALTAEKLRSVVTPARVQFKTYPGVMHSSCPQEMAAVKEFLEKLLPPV
Hck-Nef inh: inhibitors of Nef-activated human Hck kinase, primary screen, biochemical, Z-Lyte FRET, 384-well, Hck-YEEI. Recombinant Hck-YEEI plus Nef, Z-Lyte FRET kinase assay. hit rate 0.68% among 220,000. inhibition, % at 20 µM. AID 463187, 2010;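 active = Hck-Nef kinase inhibition above about 50%, limit read from the data; inactive = inhibition below that limit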
LYPLA1 inh: LYPLA1 inhibitors, primary screen, counter-screen for PME1 inhibitor project, biochemical, fluorescence polarization, FP-Rh probe ABPP | hit rate 0.16% among 320,000 | recombinant LYPLA1 | inhibition, % at 5.9 µM;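 active = inhibition above the mean of all tested compounds plus 3 SD, set per campaign, cut at about 14% in these data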;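 also: inhibitors block serine hydrolase probe labeling of LYPLA1 so polarization falls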
Target sequence (O75608 whole entry, looked up): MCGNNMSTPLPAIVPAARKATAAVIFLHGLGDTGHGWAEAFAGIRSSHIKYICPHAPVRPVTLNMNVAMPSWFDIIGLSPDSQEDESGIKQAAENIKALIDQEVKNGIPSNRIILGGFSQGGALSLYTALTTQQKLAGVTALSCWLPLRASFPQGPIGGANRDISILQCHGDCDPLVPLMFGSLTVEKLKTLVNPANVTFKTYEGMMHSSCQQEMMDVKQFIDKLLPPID
PREPL inhibitor: PREPL enzyme inhibitors, primary screen, biochemical, fluorescence polarization | Prolyl endopeptidase-like (Homo sapiens), Q4J6C6 | recombinant PREPL, fluorescence polarization activity-based probe | inhibition, % at 5.96 µM | hit rate 0.68% among 320,000 | AID 2751, 2010; in the data active = inhibition above about 43%
p97 inhibitor: inhibitors of human p97 ATPase, primary screen, biochemical. inhibition, % at 8 µM. recombinant p97 ATPase, Kinase-Glo ATP luminescence, 3 h. Transitional endoplasmic reticulum ATPase (Homo sapiens), P55072. AID 1481, 2009. hit rate 0.42% among 220,000; in the data active = inhibition above about 15%
Rin1 Abl inh: inhibitors of Rin1-Abl protein binding, primary screen, biochemical, TR-FRET; inhibition, % at 7.35 µM; hit rate 0.4% among 360,000; AID 588664, 2011; in the data active = inhibition above about 5%, passing the limit was not always enough
Hck Nef conf: retest of Hck:Nef kinase inhibitor hits, confirmation, biochemical, Z-Lyte FRET, 384-well, p-Tyr peptide counterscreen; hit rate 28% among 1,300; calls only at 10 µM; Recombinant Hck-YEEI:Nef, Z-Lyte FRET kinase assay; shares compounds with Hck-Nef inh;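 active = average inhibition of at least 50%, with Z-scores no higher than 3 in both the phospho-tyrosine peptide and fluorescence counterscreens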
Of the large screens only hits and unclear results are named; the others gave an inactive call (follow-up assays come after a bar, where shown).

COc1ccc(CCNC(=O)CCc2nnc(Cc3ccc4c(c3)OCO4)o2)c(OC)c1	none (no result: Hck-Nef inh, p97 inhibitor)
Oc1ccc(Nc2ccnc3cc(Cl)ccc23)cc1	Hck-Nef inh 64.5 | Hck Nef conf active
CCc1cc(-c2[nH]ncc2-c2ccc3c(c2)OCO3)c(O)cc1O	Hck-Nef inh 65.0 | Hck Nef conf active
COc1ccc(C(CNC(=O)c2nn(-c3ccccc3)c(=O)c3ccccc23)N2CCOCC2)cc1 (stereo not given)	none (no result: LYPLA2 inh, Hck-Nef inh, LYPLA1 inh, PREPL inhibitor, p97 inhibitor)
CN(Cc1cccnc1)C(=O)CNC(=O)COc1ccccc1	none (no result: Hck-Nef inh, p97 inhibitor)
CC(O)C(C(=O)OCc1ccc([N+](=O)[O-])cc1)N1C(=O)c2ccccc2C1=O (stereo not given)	Hck-Nef inh 70.7 | Hck Nef conf inactive
CCCCOc1ccc(-c2nnc(N)s2)cc1	Hck-Nef inh 78.5 | Hck Nef conf active
ClCC1=Nc2cccc3cccc(c23)N1	p97 inhibitor 15 (no result: Rin1 Abl inh)
CC(C)NC(=O)Nc1ccc2c(c1)CC(=O)N([C@@H](C)CO)C[C@H](C)[C@@H](CN(C)C(=O)NC1CCCCC1)O2	none (no result: LYPLA2 inh, Hck-Nef inh, LYPLA1 inh, p97 inhibitor)
CCCCOC(=O)NS(=O)(=O)c1sc(CC(C)C)cc1-c1ccc(Cn2c(CC)nc3c(C)cc(C)nc32)cc1	none (no result: Hck-Nef inh, p97 inhibitor, Rin1 Abl inh)
CCCCN(C(=O)Cn1ncc(Cl)c(Cl)c1=O)c1c(N)n(CC(C)C)c(=O)[nH]c1=O	Hck-Nef inh 65.8 | Hck Nef conf active
N#C/C(=C\c1coc2ccc(O)cc2c1=O)C(=O)Nc1nc2ccccc2s1	Hck-Nef inh 63.7, p97 inhibitor 43.2 | Hck Nef conf inactive
CCOC(=O)C1=C(C)NC(=O)NC1c1ccc(OC(=O)c2ccco2)c(OC)c1 (stereo not given)	PREPL inhibitor 67
COc1ccc(NC(=O)CSc2c(C)nn(-c3nnc(C)c(=O)[nH]3)c2C)cc1	Hck-Nef inh 108.1 | Hck Nef conf inactive
CCOc1ccc(NC(=O)C2CCCN(S(C)(=O)=O)C2)cc1 (stereo not given)	none (no result: Hck-Nef inh, p97 inhibitor)
CCCCc1cc(=O)oc2c(CN3CCCC3)c(O)ccc12	Hck-Nef inh 96.7 | Hck Nef conf inactive
Cc1cc(=O)oc2c(CN(C)Cc3ccccc3)c(O)ccc12	Hck-Nef inh 57.7
Cc1cc(C)c2c(c1)/C(=N\N=c1\sc3ccccc3n1C)C(=O)N2	Hck-Nef inh 50.6 | Hck Nef conf inactive
COc1ccc(CN(C)c2ncnc(N)n2)cc1	none
Cc1cc(=O)oc2c(CN3CC(C)OC(C)C3)c(O)c(Cl)cc12 (stereo not given)	Hck-Nef inh active
Cc1ccc(NC(=O)CSc2nc3ccccc3c3nc(CCn4cncc4C)nn23)c(C)c1	Hck-Nef inh 72.1 | Hck Nef conf inactive
CC(=O)c1cccc(NC(=O)c2ccc3c(c2)C(=O)N(Cc2cccnc2)C3=O)c1	none (no result: Hck-Nef inh, p97 inhibitor)
O=C1C(O)=C(O)C(=O)c2ccccc21	Rin1 Abl inh 24 (no result: Hck-Nef inh, p97 inhibitor)
Cc1sc2ncnc(SCC(=O)Nc3nc(-c4ccc(F)c(F)c4)cs3)c2c1C	Hck-Nef inh 117.4 | Hck Nef conf inactive
O=C(NC1C(=O)NNC1c1ccc(Cl)cc1)c1ccc(F)cc1 (stereo not given)	LYPLA2 inh 37
COc1cc(C2NC(=S)NC(C)=C2C(=O)OC(C)C)ccc1OC(C)C (stereo not given)	none
CCN1CCN(Cc2ccc(NC(=O)c3ccc(C)c(NC(=O)c4nccnc4N)c3)cc2C(F)(F)F)CC1	Hck-Nef inh 55.6 (no result: p97 inhibitor) | Hck Nef conf inactive
COc1ccc(NC(=O)c2cc(-c3ccncc3)nc3ccc(Br)cc23)cc1OC	Rin1 Abl inh 8.8 (no result: Hck-Nef inh, p97 inhibitor)
CC(=O)N1CCc2cc(S(=O)(=O)CCC(=O)NCCc3ccc(Cl)cc3)ccc21	none (no result: Hck-Nef inh, p97 inhibitor)
Cc1cc(C)c2c(N)c(C(=O)N/N=C/c3cccnc3)sc2n1	Hck-Nef inh 72.8 | Hck Nef conf inactive
Cc1c(C(=O)NN)[nH]c2ccc([N+](=O)[O-])cc12	none
CC[n+]1ccc(C)c2cc(SC(F)(F)F)ccc21	Hck-Nef inh 72.3 | Hck Nef conf inactive
Cn1/c(=N/N=C/c2ccc([N+](=O)[O-])cc2)sc2ccccc21	none (no result: LYPLA2 inh, LYPLA1 inh, PREPL inhibitor, Rin1 Abl inh)
[O-]/[N+](=N\Nc1ccc(Cl)cc1)c1ccccc1	none (no result: LYPLA2 inh, Hck-Nef inh, LYPLA1 inh, PREPL inhibitor, p97 inhibitor)
COc1ccc(C(=O)Nc2ccc(N3CCN(C)CC3)cc2)cc1[N+](=O)[O-]	none
COc1ccc2nc(N3CCCCC3)c(/C=C3\SC(=S)NC3=O)cc2c1	Rin1 Abl inh 6.6
CCC(C)C(=O)OCC1(c2ccc(C)cc2OC(=O)C(C)C)CO1 (stereo not given)	none (no result: p97 inhibitor)
CC(=O)c1ccc(NC(=S)N2CCCC2)cc1	none (no result: LYPLA2 inh, Hck-Nef inh, LYPLA1 inh, PREPL inhibitor, p97 inhibitor)
CN(C)c1ccc(CNc2ccc3c(c2)ncn3C)cc1	none (no result: Rin1 Abl inh)
CCc1ccc2nc(NC(=O)Cn3cnc4ccccc4c3=O)sc2c1	Hck-Nef inh 55
COc1ccc(-c2cc(-c3ccccc3O)[nH]n2)cc1OC	none
CC1CCN(C(=O)c2ccc(SCc3ccccc3F)c([N+](=O)[O-])c2)CC1	LYPLA2 inh 34
CCN1CCN(Cc2ccc(NC(=O)c3ccc(C)c(NC(=O)c4cc(-c5ccc(Br)cc5)n[nH]4)c3)cc2C(F)(F)F)CC1	Hck-Nef inh 95.9 (no result: p97 inhibitor) | Hck Nef conf active
O=C(NC1C(=O)NNC1c1ccccc1)c1ccc(F)cc1 (stereo not given)	none
CCN(CC(=O)Nc1ccc(OC)cc1)C(=O)c1ccc2c(c1)NC(=O)C(C)S2 (stereo not given)	none (no result: Hck-Nef inh, p97 inhibitor)
O=C(Cn1c(O)c(/C=C2\C=Nc3ccccc32)sc1=O)N1CCOCC1	none
N#Cc1ccsc1NC(=O)c1cccc(-n2cnnn2)c1	none (no result: Hck-Nef inh, p97 inhibitor)
CNC(=O)c1c(NC(=O)c2ccc(S(=O)(=O)N3CCCC3)cc2)sc2c1CCN(C(C)C)C2	PREPL inhibitor 44 (no result: Hck-Nef inh, p97 inhibitor, Rin1 Abl inh)
COc1cccc(C2C(C(=O)Nc3nc4ccccc4s3)=C(C)NC3=C2C(=O)CC(C)(C)C3)c1OC (stereo not given)	Hck-Nef inh 57.1
CC(=O)Nc1ccc(S(=O)(=O)Nc2nc3ccccc3nc2Nc2ccccc2)cc1	none
COc1ccc(NC(=O)N(C)C[C@H]2Oc3ccc(NC(=O)Cc4ccccc4)cc3C(=O)N([C@H](C)CO)C[C@@H]2C)cc1	none (no result: LYPLA2 inh, Hck-Nef inh, LYPLA1 inh, p97 inhibitor)
Cc1cccc(NC(=O)Cn2ccn(-c3ccc4c(c3)OCCO4)c(=O)c2=O)c1	none (no result: Hck-Nef inh, p97 inhibitor)
CC(=O)N1CCN(C(=O)CCc2nnc(CCCCc3ccccc3)o2)CC1	none
N#Cc1ccccc1S(=O)(=O)N1CCN(C(=O)C2CCCCC2)CC1	none (no result: LYPLA2 inh, Hck-Nef inh, LYPLA1 inh, p97 inhibitor)
